Screening data: PubChem, National Center for Advancing Translational Sciences (NCATS)
Many of the other results were omitted from the sample, so hits are more common in it than they were.
Pf Dd2 growth: qHTS Primary assay for Inhibitors of Plasmodium falciparum Dd2 growth in vitro; P. falciparum Dd2 growth, SYBR Green, 72 h; Potency, µM (series often up to 28.9 µM), without a hit: at the top dose activity, negative = inhibition, usual class: inhibitors; actives 4.3% (n = 120,000); AID 1347417, 2020; active = well fitted inhibition curve with a large enough effect;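 also: plate controls were DMSO vehicle for no effect and reference drug for full effect; nearly all actives have a fitted effect of over 65% in size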
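Infected erythrocytes (Dd2, 0.3% parasitemia, 2.5% hematocrit final) are added to compound in RPMI-1640/Albumax II medium, grown 72 h at 37C in low oxygen, then lysed with saponin/Triton-X containing SYBR Green and read by fluorescence.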
* = called active by the depositor; i = inactive; ! = a repeat was not active; [ ] = another dose, or the depositor's remark. Potency is read from the fitted curve at half-maximal effect.

SMILES | Pf Dd2 growth
CC(=O)c1ccc(N2CCN(C(=O)CCCn3c(=O)[nH]c4ccsc4c3=O)CC2)cc1 | i
COc1cccc(-c2cn3c(n2)N(C(=O)C2CCC2)CCC3)c1 | -59.1%
COc1ccc(NC(=O)c2c(NC(=O)c3ccncc3)sc3c2CCC(C(C)(C)C)C3)cc1 (stereo not given) | 57.9%
O=C(C1CCCC1)N1CC2(CCN(C3COC3)CC2)Cc2ccccc21 | 16.7%
CCOc1ccc(-c2cccc(NS(=O)(=O)c3ccc(C)s3)c2)nn1 | -10.2%
COCCNC(=O)[C@H]1C[C@H](Oc2cccnc2)CN1C(=O)Nc1ccc(OC)cc1 | 10.1%
COCCN(C)C[C@H]1C[C@H](CO)CN(C(=O)c2c(C)cccc2OC)C1 | 10.4%
CN(Cc1ccc(N2CCCCC2)cc1)C(=O)CCC[C@H]1NC[C@@H]2C[C@H]1CN(Cc1ccccc1)C2 | 4.47µM*
COc1cccc(NC(=O)NC[C@H]2O[C@H](Cc3cc(-c4ccc(F)cc4)on3)CC[C@@H]2O)c1 | -24.6%
COc1ccc(-c2noc([C@@H]3CCCN3C(=O)COc3cccc(C)c3)n2)cc1OC | i
Cc1cnc(-c2cccnc2)n1CC1CCNCC1 | 21.7%
CCN1C(=O)CN(C(=O)C2CCC2)CC12CCOCC2 | -11.7%
COc1ccc(CC(=O)N2[C@@H]3CC[C@H]2CC(NC(=O)c2ccncc2)C3)cc1 (stereo not given in full) | -26.8%
CCC(O)c1nc2ccccc2n1Cc1cccc(Cl)c1 (stereo not given) | -22.8%
Cc1cccc(-c2nn3c(=O)cc(CN4CCN(C(=O)c5ccccc5Br)CC4)nc3s2)c1 | -21.1%
COc1ccc(Cl)cc1S(=O)(=O)N1CCC(n2cnnc2C)CC1 | -25.6%
CN(Cc1ccc(-c2ccccc2)cc1)C(=O)c1cccc(Cl)c1 | -12.9%[44.1 µM]
CN(C)c1ccc(NC(=O)CN2C(=O)c3ccccc3Sc3ccc(C(=O)N4CCCC4)cc32)cc1 | 10µM*
O[C@@H]1C[C@@H](c2nnc3n2CCN(Cc2ccc4c(c2)CCO4)C3)N(Cc2cccnc2)C1 | i
COc1ccc(C(=O)N2CCC3(CC2)CNC(=O)c2ccccc2O3)cc1 | -16.2%
CCC(NC(=O)C1CCCN(c2cnc3nccnc3c2)C1)c1ccc(OC)cc1 (stereo not given) | -1.3%
CNC(=O)c1cccc(-c2cnc3[nH]cc(CC(=O)NCc4cccs4)c3c2)c1 | i
NC(=O)CCNC(=O)[C@@H]1C[C@@H](NS(=O)(=O)c2cccs2)CCN1C(=O)COCC(=O)O | 5.8%
CN1CCN(Cc2nc(C3(O)CCN(C(=O)Nc4ccc(F)cc4)CC3)cs2)CC1 | 3.1%[44.1 µM]
COCC1CN(C2CCC2)CC12CCN(C(=O)c1cccc(C)c1)CC2 (stereo not given) | 8.91µM*
SMILES | Pf Dd2 growth
COC(=O)[C@H](Cc1ccc(OC)cc1)NC(=O)[C@H]1CN(C(=O)c2ccc(N(C)C)cc2)CCN1C(=O)c1cccs1 | 0.141µM*
CC(=O)N[C@H]1CC[C@]2(C)CCC([C@H](C)C(=O)N3CCC(C)CC3)[C@H](O)[C@H]2[C@@H]1C (stereo not given in full) | -5.7%[44.1 µM]
CN(CCc1ccccc1)Cc1cnc(S(C)(=O)=O)n1Cc1ccccc1F | i
CC(NC(=O)Cc1cccn1-c1cccc(Cl)c1)c1cccnc1 (stereo not given) | -19.0%
COCCCNc1ccc2nnc(-c3ccc(C)cn3)n2n1 | i
CCOC(=O)c1sc(NC(=O)c2nc(SC)ncc2Cl)c(C(=O)OCC)c1C | 140.3%
O=C(Nc1cccc(F)c1)c1cnc2c(c1)N(C(=O)Cc1cccc(C(F)(F)F)c1)CCC2 | 11.2µM*
Cc1cnc(C)c(N2CCN(Cc3nc(-c4sccc4C)oc3C)CC2)n1 | i
O=C1NCCC[C@@H]1NC(=O)[C@H]1CN(C(=O)c2cccc(F)c2)CCN1C(=O)c1cncnc1 | -3.9%
CN(Cc1cccn1C)CC1CC1 | 27.1%[44.1 µM]
COc1cc(NC(=O)C2(Cc3ccccc3)CCCCC(=O)N2)cc(OC)c1 (stereo not given) | i
COc1cccc(NC(=O)NC[C@H]2O[C@H](Cc3cc(CN4CCOCC4)on3)CC[C@@H]2O)c1 | 20.6%
O=C(Cn1ccn2nc(-c3ccc(F)cc3)c(CO)c2c1=O)Nc1ccc(C(F)(F)F)cc1 | -2.1%
O=C(NCc1nnc2ccc(-c3ccccc3)nn12)c1ccc[nH]c1=O | -15.1%
O=C(O)C1CC2(CCN(C(=O)NCCc3ccccc3)CC2)CN1 (stereo not given) | -9.8%
Nc1nc(CC(=O)N2CCCC(CNC(=O)c3ccc(F)cc3)C2)cc(=O)[nH]1 (stereo not given) | -20.4%
CCCCNc1ncc(C(=O)O)c(COC)n1 | i
O=C(CCn1ccn2nc3c(c2c1=O)CCCC3)NCCc1cccs1 | i
COc1cccc(NC(=O)CSC2=Nc3ccccc3C3=NC(CC(=O)NCc4cccs4)C(=O)N23)c1 (stereo not given) | i
O=C(CCC(=O)N1CC2CCCN2c2ccccc21)NCc1cccc(Cl)c1 (stereo not given) | 11.5%
CC(C)(CC(=O)O)CC(=O)N1Cc2[nH]cnc2C[C@H]1c1nc(Cc2ccccc2)no1 | 5.6%[44.1 µM]
CCC1c2nccn2CCCN1C(=O)c1ccc2c(c1)OCO2 (stereo not given) | -20.1%
O=C(Cn1nc(-c2cccs2)ccc1=O)NC1CCCc2c1[nH]c1ccccc21 (stereo not given) | 1.1%
COc1cccc(-n2c(SCc3cccc(C)c3)nc3c([nH]c4ccccc43)c2=O)c1 | 10µM*
Cc1ccc(-c2ccc3nnc(CNC(=O)C4(c5ccccc5)CC4)n3n2)cc1 | i
SMILES | Pf Dd2 growth
CCCS(=O)(=O)NCCc1ncc(C)n1Cc1ccccc1 | -18.0%
COc1ccc(C2CC(=O)N(Cc3ccc(F)cc3)c3ccccc3S2)cc1OC (stereo not given) | 22.3%
O=C1CC(c2ccccc2)N(Cc2ccncc2)CCCN(C(=O)CN2CCCC2=O)CCN1 (stereo not given) | i
Cc1nc(-c2c3n(c(=O)n(CC(=O)Nc4ccc(F)c(Cl)c4)c2=O)CCCC3)no1 | -16.6%
COc1ccc([N+](=O)[O-])c(N2CC3CCC(C2)N3CC(F)(F)F)n1 | -1.4%
O=C(Nc1ccccc1)N[C@H]1[C@H](O)[C@@H](N2CCN(c3ccccc3)CC2)[C@@H]2OC[C@H]1O2 | i
COc1cc(NC(=O)C2CCN(S(=O)(=O)c3c(C)noc3/C=C/c3cccs3)CC2)cc(OC)c1 | 11.2µM*
Cc1ccc(C(=O)N2CC(Oc3ccc(F)cc3C)C2)cc1 | 11.2µM*
O=C(c1ccc2c(c1)N(Cc1cccc(Cl)c1)C(=O)c1ccccc1S2=O)N1CCC(Cc2ccccc2)CC1 (stereo not given) | -24.5%
CCC1=Nc2cc(C(=O)NCCCOC)ccc2Sc2ccc(Br)cc21 | -27.7%
COc1ccc(NC(=O)c2ccc3c(c2)OCCN(c2ccccc2)C3)c(F)c1 | 10µM*
Brc1ccc(CN2CCC(c3nc4ccncc4[nH]3)C2)cc1 (stereo not given) | 10µM*!
CSc1nc(Nc2cccc(C)c2)c(C#N)c(-c2ccccc2)n1 | 1.8%
CCCSCCCNC(=O)c1ccc2c(c1)sc1nc(-c3ccc(OCC)cc3)cn12 | 3.55µM*
O=C(Cc1ccc(Cl)cc1)N1CCC2(CC1)CN(C1CCC1)CC2CO (stereo not given) | 8.91µM*
CC1CCN(Cc2ccccc2OCC(O)CN2CCSCC2)CC1 (stereo not given) | 4.47µM*
COc1ccccc1C(=O)N1CC(c2nnc(-c3ccncc3)o2)C2(CCOCC2)C1 (stereo not given) | 6.1%
CCCOC(=O)c1c(NC(=O)c2nc3ncccn3n2)sc(C(=O)OCC)c1C | 2.82µM*
Cc1cc(C(=O)NCC(=O)N2CCCCCCNC(=O)CC2c2ccccc2)n(C)n1 (stereo not given) | 7.7%
COc1cc(Cl)c(C)cc1NC(=O)CN1c2ccccc2S(=O)(=O)c2ccccc21 | -7.1%
